# The list is not random: actives were taken first. Their share in the collection is about 2.1%.
# Casp6 inh: human caspase-6 inhibitors, primary screen, biochemical, VEID-R110 fluorescence, single point, set 2 | P55212 | purified caspase-6, Z-VEID-R110 cleavage fluorescence | inhibition, % at 12.5 µM | 350,000 compounds, 0.53% hits;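 active = mean inhibition across replicates at least about 35%, with every replicate also reaching that limit, limit read from the data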;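 also: 0% = median of neutral control wells and 100% = no fluorescence left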
# Target sequence (P55212 24-179 limits assumed): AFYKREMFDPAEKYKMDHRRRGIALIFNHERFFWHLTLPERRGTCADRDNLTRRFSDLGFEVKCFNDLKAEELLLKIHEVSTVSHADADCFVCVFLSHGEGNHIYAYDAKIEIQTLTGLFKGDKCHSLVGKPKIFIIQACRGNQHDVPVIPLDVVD
# Target sequence (P55212 194-293 limits assumed): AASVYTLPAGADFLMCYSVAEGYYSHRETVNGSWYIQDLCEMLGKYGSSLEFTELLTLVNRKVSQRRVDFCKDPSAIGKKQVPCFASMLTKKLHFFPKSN
# PfHsp90 yeast 2: growth inhibition of PfHsp90-expressing yeast, primary screen, antimalarial PfHsp90 inhibitor project, S. cerevisiae, BacTiter-Glo luminescence, single point, set 2; 310,000 compounds, 0.32% hits; AID 504621, 2011; inhibition, % at 9.4 µM; BacTiter-Glo ATP, 48 h; yeast lacking PDR1 and PDR3 efflux regulators;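 active = every replicate shows inhibition above about 80%, whatever the replicate mean, limit read from the data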;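 also: 0% = DMSO neutral controls and 100% = 20 µM radicicol positive controls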
# NSD2 HMT inh: NSD2 histone methyltransferase inhibitors, primary screen, biochemical, AlphaScreen, single concentration, set 2; 310,000 compounds, 0.54% hits; inhibition, % at 12.5 µM; NSD2 peptide methylation, 120 min; AID 743445, 2014; in the data active = inhibition above about 50%
# ARNT TACC3 PPI: disruptors of ARNT/TACC3 protein interaction, primary screen, biochemical, AlphaScreen, single concentration; Transforming acidic coiled-coil-containing protein 3 (Homo sapiens), Q9Y6A5; inhibition, % at 9.99 µM; 390,000 compounds, 0.66% hits; AlphaScreen His-ARNT PAS-B/GST-TACC3 binding, luminescence; TACC3 fragment carries E629A point mutation;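 active = mean inhibition of replicates at least 50% and at least half of replicates each reaching 50%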;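 also: 0% = complete ARNT plus TACC3 wells and 100% = ARNT alone without TACC3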
# SIRT5 block: SIRT5 desuccinylase inhibitors, primary screen, biochemical, fluorescence imaging, single point, set 5; NAD-dependent protein deacylase sirtuin-5, mitochondrial (Homo sapiens), Q9NXA8; 330,000 compounds, 1.1% hits; inhibition, % at 15 µM; Purified SirT5, succinyl-peptide AMC, trypsin-coupled fluorescence; in the data active = inhibition above about 15%
# Target sequence (Q9NXA8 whole entry, looked up): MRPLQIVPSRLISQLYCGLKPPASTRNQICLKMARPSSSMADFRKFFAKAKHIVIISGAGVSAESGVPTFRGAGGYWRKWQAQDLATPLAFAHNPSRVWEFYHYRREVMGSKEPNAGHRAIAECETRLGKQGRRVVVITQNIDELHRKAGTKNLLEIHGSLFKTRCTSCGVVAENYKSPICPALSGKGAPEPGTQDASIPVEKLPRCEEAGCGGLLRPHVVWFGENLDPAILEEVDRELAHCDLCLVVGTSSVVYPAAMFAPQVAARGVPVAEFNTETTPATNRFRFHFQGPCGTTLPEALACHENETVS
# An asterisk follows results filed as active; / = no result given; ! = not active in a repeat.
SMILES,Casp6 inh,PfHsp90 yeast 2,NSD2 HMT inh,ARNT TACC3 PPI,SIRT5 block
COc1ccc(S(=O)(=O)N(C)C[C@@H]2Oc3ccc(NC(=O)CCC(F)(F)F)cc3C(=O)N([C@H](C)CO)C[C@H]2C)cc1,-2.1,/,/,-4.8,34.3*
CN1CCN(C(c2ccc(C(F)(F)F)cc2)c2ccc3cccnc3c2O)CC1 (centres undefined),-27.5,/,11.4,/,-9.0
CCOc1ccc(NC(=S)NCCCn2ccnc2)cc1,/,-24.8,-1.4,/,/
COc1ccc(CN(C)C[C@@H]2OCCCC[C@@H](C)Oc3ccc(NC(=O)c4ccccc4)cc3C(=O)N([C@H](C)CO)C[C@H]2C)cc1,1.2,/,/,3.1,0.7
O=C(NC1CCC1)[C@@H]1[C@@H](CO)[C@@H]2Cn3c(ccc(C4=CCCC4)c3=O)[C@@H]2N1C(=O)C1CCCC1,-2.7,/,/,6.7,-7.1
COc1ccc(C(=O)OCCN2CCCCC2)cc1,-4.1,0.0,12.8,3.8,25.0*
COc1ccc(S(=O)(=O)Nc2cccc3c2O[C@H](CN(C)S(=O)(=O)c2ccc(OC)cc2)[C@H](C)CN([C@H](C)CO)C3=O)cc1,-0.6,/,/,/,8.7
C=CCOc1ccc(C(c2c(C(=O)O)[nH]c3ccccc23)c2c(C(=O)O)[nH]c3ccccc23)cc1,47.7*,-2.9,31.8,-2.6,2.2
CC1(C(=O)c2ccccc2)C2c3c(ccc4ccccc34)OC(=O)C21C(=O)N1CCOCC1 (centres undefined),/,105.2*,/,-4.4,/
COC(=O)C[C@@H]1C=C[C@H](NC(=O)c2ccccc2)[C@H](CO)O1,0.5,/,/,7.0,2.0
COc1cc(N=Nc2ccc3ccccc3c2)ccc1O,-3.9,109.9*,30.2,11.6,-2.6
C[C@H](CO)N1C[C@H](C)[C@@H](CN(C)S(=O)(=O)c2cccs2)OCCCC[C@H](C)Oc2ccc(NC(=O)Nc3cccc4ccccc34)cc2C1=O,/,/,/,-3.7,/
O=C(CSc1ccccn1)N/N=C/c1ccccc1[N+](=O)[O-],/,-1.4,-1.3,-4.1,/
CN1C(=O)S/C(=C/c2cccn2-c2cccc(C(=O)O)c2)C1=O,10.6,3.3,7.7,-2.4,5.3
CCOC(=O)CC1=NN(c2ccccc2)C(=O)C1,3.0,15.1,-0.1,-24.7,-2.6
CCN(CC)c1ccc(/C=C/c2ccc3ccc(OC)cc3[n+]2CC)cc1,2.0,32.1,75.5*,31.2,-0.2
Cc1cccc(NS(=O)(=O)c2ccc(-c3ccc(=O)[nH]n3)o2)c1,4.9,-0.5,-0.1,-4.1,1.3
COC(=O)/C(=C/Nc1ccccc1)[N+](=O)[O-],/,-10.9,-1.8,/,/
Cc1cc(C)c2nc(N3C(=O)C(O)=C(C(=O)c4ccco4)C3c3ccco3)sc2c1 (centres undefined),68.3*,-48.4,0.4,6.5,1.7
Cc1ccc(-n2c(Cl)c(Cl)nc(Cl)c2=O)cc1,/,104.7*,/,-2.4,/
O=C(C[C@H]1C[C@H]2c3cc(NC(=O)C4CCC4)ccc3O[C@H]2[C@H](CO)O1)NCCN1CCCCC1,-4.0,/,/,1.9,34.7*
O=C(NNC(=S)Nc1ccc(Cl)c(Cl)c1)c1ccccn1,0.2,-53.5,-3.5,74.8*,-1.2
Cc1ccnc2c1ccc1ccccc12,1.5,-8.8,-4.9,-8.8,-1.1
C[C@@H]1CN([C@H](C)CO)S(=O)(=O)c2ccc(C3=CCCCC3)cc2O[C@H]1CN(C)Cc1ccccc1F,-2.1,/,/,-0.8,13.4
COc1ccc(NC(=O)Nc2ccc3c(c2)C(=O)N([C@@H](C)CO)C[C@@H](C)[C@@H](CN(C)S(=O)(=O)c2ccc(C)cc2)O3)cc1,13.2,/,/,10.5,18.6*
SMILES,Casp6 inh,PfHsp90 yeast 2,NSD2 HMT inh,ARNT TACC3 PPI,SIRT5 block
C[C@H]1CN([C@@H](C)CO)C(=O)c2cccc(NC(=O)CCCCCC(=O)Nc3ccccc3N)c2O[C@@H]1CN(C)Cc1ccc(-c2ccccc2)cc1,-0.3,/,/,/,17.1*
COC(=O)C(c1ccccc1)C1(O)CC(C)N(C)CC1C (centres undefined),-1.0,-4.1,11.1,-5.2,25.8*
COc1cc(Cl)c(C)cc1NC(=O)CSCC#N,/,-6.9,-1.4,13.8,/
COc1ccc(NC(=O)N(C)C[C@H]2Oc3cc(C#CCC(C)C)ccc3S(=O)(=O)N([C@H](C)CO)C[C@H]2C)cc1,2.3,/,/,3.7,25.4*
COc1ccc(C=C2OC(=O)C(C(C)=O)=C2O)cc1,10.6,/,0.8,/,10.8
O=C(CCSc1nnc(-c2ccncc2)o1)Nc1ccccc1,/,3.7,-7.2,-4.3,/
COc1cc(Cl)c(C)cc1NC(=O)CSc1sc2c(O)cc(=O)[nH]c2c1C#N,25.5,-20.9,/,/,15.3*
CCOC(=O)[C@]12CCCC=C1N(Cc1ccco1)C(=O)[C@H](CC(=O)NCCCOC)C2,-2.5,/,/,/,-12.9
O=C(NC(=S)NNC(=O)c1ccccc1O)c1ccc(F)cc1,8.5,43.2,-5.6,18.7*,1.3
CCOC(=O)c1c(C)c(C(=O)NCc2ccc(OC)cc2)c(C)n1C,47.6*,31.8,1.9,/,1.0
O=C(C[C@@H]1CC[C@H]2[C@@H](COC[C@@H](O)CN2Cc2ccncc2)O1)NCC1CC1,-0.8,/,/,0.7,1.1
O=C(O)CCC(=O)N1N=C(c2ccco2)CC1c1cccs1 (centres undefined),33.9,-13.6,8.0,7.3,3.7
CCN(Cc1ccccc1)S(=O)(=O)c1ccc(C(=O)Nc2nnc(-c3ccccc3OC)o2)cc1,3.0,-54.1,/,9.7,-1.1
CCCC#Cc1ccc2c(c1)O[C@H](CN(C)S(=O)(=O)c1cccc(F)c1)[C@@H](C)CN([C@@H](C)CO)S2(=O)=O,-1.2,/,/,0.0,-1.1
CN(C)c1ccc2c(c1)[C@@H]1C[C@H](CC(=O)NCc3ccc(Oc4ccccc4)cc3)O[C@@H](CO)[C@@H]1O2,-4.5,/,/,2.5,7.7
O=C(O)C1CCN(C(=O)c2ccccc2Cl)CC1,/,/,0.1,-5.3,/
O=[N+]([O-])c1ccc(O)c(C2CCCCC2)c1,-0.7,108.0*,2.7,10.8,/
COc1ccc2c3c(n(C)c2c1)[C@@H](CO)N(C(=O)C1CCC1)CC31CN(C(=O)CN(C)C)C1,-2.8,/,/,/,15.0*
COC(=O)c1ccc(NC(=O)c2cn(-c3ccccc3)nc2-c2ccncc2)cc1,/,89.2*,/,-14.3,/

# Screening results: PubChem, Broad Institute
